Test results as given in ChEMBL document CHEMBL4513216, “Probing the Open Global Health Chemical Diversity Library for Multistage-Active Starting Points for Next-Generation Antimalarials” (ACS Infect Dis, 2020).
About 8,600 (12%) of roughly 69,000 compounds showed an effect of 50% or more. Only a selection was taken, and strong results are over-represented in it overall.

What follows are compounds tested on Plasmodium berghei (assay: Screen against P. berghei liver stage (PbLuc), transformed with Luciferase, at 10uM). Details: tested at 10 uM.
Assay type: functional, HepG2

SMILES	INHIBITION [%]
N#Cc1cc(C(F)(F)F)ccc1NCC1CCS(=O)(=O)CC1	56.4
COc1ccc(Oc2cncc(C3CCCN3C(C)=O)n2)cc1 (centres undefined)	-3.98
COCCN1CCc2ccccc2NCCC1=O	16.9
COc1coc(CN2CCCC(CCc3c(F)cccc3F)C2)cc1=O (centres undefined)	56.3
O=C(N1CCCC1)C12CC(CN1Cc1nccs1)C2	-2.03
CCN1CCCC2(CCN(Cc3nnc(C4CC4)o3)C2)C1=O (centres undefined)	-9.18
O=C(NCc1cccs1)c1nc2c(o1)CN(C(=O)c1cccnc1)C2	-4.4
CNC(=O)c1ccc(CNC(=O)NCCN(C)C2CCCC2)cc1	-2.53
Cn1ccnc1C(=O)NC[C@@H]1OC[C@H]2CN(S(C)(=O)=O)CC[C@H]21	64.7
CS(=O)(=O)c1cnc(C2CCCC2)nc1C1CCCNC1 (centres undefined)	16.5
Cc1nc(C2CCCN2Cc2cc(Cl)c3c(c2)OCO3)no1 (centres undefined)	44.3
Cc1nc(CN2CCCC(CCNS(C)(=O)=O)C2)c[nH]1 (centres undefined)	-1.53
COc1cccc(-c2n[nH]c3c2CN(C(=O)c2cc(C)n(C)n2)CC3)c1	36.6
CN(Cc1cccc(F)c1)C(=O)CN1CCOC(Cn2cccn2)C1 (centres undefined)	-14.8
CC(=O)NC1CCN(c2nc(N)nc3c2CCCC3)C1 (centres undefined)	46.6
O=S(=O)(c1c(F)cccc1F)N1CCC(Cn2cccn2)CC1	36.3
CC(=O)N1CCOCC(Cc2ccc3c(ccn3C)c2)C1 (centres undefined)	-20.265
Cc1ccc(C(=O)N2CC(c3cccnc3)C2)cc1N1CCNC1=O	56.7
COc1c(C(=O)NCC(C)C)nnn1Cc1ccccc1	53.2
c1cc(CCNc2ccc(CC3CCNC3)cn2)ccn1 (centres undefined)	19.3
COC(=O)c1cccn1C1CCN(C(=O)c2cc(F)ccc2C)CC1	8.64
CN(Cc1ccco1)C[C@@H]1OC[C@H]2CN(Cc3nccs3)CC[C@H]21	-46.8

SMILES	INHIBITION [%]
Cc1cccc(Cc2cc(C)nc(C3CCCNC3)c2)c1 (centres undefined)	54.5
Cc1csc([C@@H]2C[C@@H]3CCN(Cc4cnn(C)c4)C[C@H]3O2)n1	-3.19
COc1ccc2c(c1)CCCN(CC(=O)NCC1CCCO1)C2 (centres undefined)	39.6
O=S(=O)(NCCCn1cncn1)c1ccc2c(c1)OCCCO2	49
O=C(c1cccnc1O)N1CCN(Cc2ccccc2F)CC1	54.1
CCOC(=O)C1CCN(c2cc(C(=O)N3CCOCC3)nc(C)n2)CC1	62.9
Cc1cc(NCCCC(F)(F)F)n2nc(C)cc2n1	42.3
CN(C)C(=O)c1cccc(CN2CCN(CCO)CC2)c1	-170
Cc1c(CN2CCCC(n3c(=O)oc4ccccc43)C2)cnn1C (centres undefined)	35.75
CC(C)(C)n1cc(C(=O)N2CCN(Cc3ccco3)CC2)cn1	6.15
Cc1cccc(C(=O)N2CCC[C@]3(C[C@@H](OCC4CC4)CO3)C2)n1	52
O=C1COc2cc(S(=O)(=O)NCCC3=CCCCC3)c(Cl)cc2N1	48.4
CCc1nc(CN(CC(N)=O)C(C)C)cs1	22.5
O=C(Cc1ccc2c(c1)CCCC2)NCCc1ccccn1	70.7
CN1CCN(c2cccc(Cl)c2CNCCS(C)(=O)=O)CC1	19.9
NCc1cnn(-c2ccccc2C(=O)NCc2ccncc2)c1	17.1
NC(=O)C1CCCN(c2ccc(CNC(=O)c3csnn3)cc2)C1 (centres undefined)	44.1
Cc1noc(C)c1CN1C[C@H](OCC(=O)N(C)C)[C@H]2OCCC[C@H]21	10.5
COc1ccc(OC)c(C(=O)N2CCC(Nc3cccnc3)CC2)c1	-5.08
CN(Cc1cc2n(n1)CCCN(C(=O)N1CCCC1)C2)Cc1nccs1	38.5
O=C(O)CSc1nnc(-c2cn[nH]c2)n1-c1ccccc1C(F)(F)F	90.8
O=C(NCc1ccco1)[C@@H]1CCO[C@@H]2CCN(c3ncccn3)C[C@H]21	17.1

SMILES	INHIBITION [%]
FC(F)(F)COc1cccc(-c2nc3c([nH]2)CCNC3)c1	36.6
CC(C)=CCN1CCN(C(=O)C2CC2)CC1	21.5
CCN(C)C(C(=O)Nc1ccc2c(c1)CCC(=O)N2)c1ccccc1 (centres undefined)	36.3
CNC(=O)c1nnc2ccc(N3CCOCC3)cc2n1	-12.2
Cc1occc1C(=O)N1CCO[C@H]2[C@@H](Oc3ccccn3)CC[C@@H]21	30.7
Cc1nn(C)c(C)c1-c1ccnc(N2CCCN(CC(C)C)CC2)n1	24.3
Cc1noc(C)c1CN(C)Cc1csc(-c2ncccn2)n1	62.8
FC1(F)CCN(Cc2cccnc2)CC12CCN(c1cnccn1)C2 (centres undefined)	-20.1
Cc1cc(C)c(C#N)c(N2CCC3(CCCN(CCO)C3=O)C2)n1 (centres undefined)	-17.2
CC(C)c1ncc2c(n1)CN(Cc1cccc3c1OCCO3)CC2	37.7
Oc1cccc(CN2CCN(C3CCc4ccccc4C3)CC2)c1 (centres undefined)	54.8
CCS(=O)(=O)N1CCC2(CCN(CC(=O)N(C)C)C2=O)CC1	37.1
O=C(CC1CC1)N[C@@H]1CN(Cc2nccs2)C[C@@H]2CCCO[C@@H]21	29
CC1(C(=O)NC2CCCC2)CCCN(c2ncccn2)C1 (centres undefined)	0.301
Cc1cc(C)c(CNc2nc3ccccc3cc2CO)c(=O)[nH]1	55.8
CC1CN(c2ncnc3sccc23)CCN1c1nccs1 (centres undefined)	60.2
Nc1ccc(CC2CCCN(Cc3c[nH]cn3)C2)nn1 (centres undefined)	-4.87
O=C1NCCN1C1CCN(CCOc2ccccc2Cl)CC1	22.6
Cc1nnc(CN2CCOC(c3ccc(Cl)c(Cl)c3)C2)o1 (centres undefined)	15.9
Cc1nc(C(=O)N2CCc3[nH]nc(Nc4ccccc4)c3C2)co1	10.9875
CN(C)CC(=O)N1CC2(CCN(Cc3ccccc3)C2)C1	-2.35
O[C@H]1CCN(Cc2ccoc2)[C@H]1Cc1cccnc1	41.4

SMILES	INHIBITION [%]
O=C1NC(c2cnc(C3CCC3)s2)Nc2ccccc21 (centres undefined)	-90.1
CC(CC(=O)NCCCn1cccn1)c1cccnc1 (centres undefined)	15.7
COC(=O)C(NC(=O)CC(C)C)c1cc(F)ccc1F (centres undefined)	15.6
OC(CNCCn1cccn1)c1cccc(F)c1 (centres undefined)	-15.5
c1ccc(OCCCN2CCOC(CNc3cccnn3)C2)cc1 (centres undefined)	-65.3
O=C1CCC(C(=O)NCc2nn(-c3ccccc3)c3c2CCC3)CN1 (centres undefined)	41.9
CN(Cc1cn2c(n1)CN(Cc1nccs1)CC2)Cc1ccco1	43.9
COc1cc(-c2nc(CN(CCO)CCO)c(C)o2)ccc1F	22.5
CCN1CC(O)CN(C(=O)c2ccc(SC)cc2)CC1=O (centres undefined)	47.2
Fc1ccc(C(CNc2ccncn2)N2CCCC2)cc1 (centres undefined)	45
COc1ccc2c(c1)nc1n2[C@@H](CNC(=O)c2ccccn2)COC1	7.53
CC(Cn1ccnc1)NC(=O)NCc1cccnc1OC1CCCC1 (centres undefined)	17.4
NCc1cc(NCC(c2ccccn2)N2CCOCC2)ncn1 (centres undefined)	60.1
O=C(C[S+]([O-])Cc1ccc(F)cc1Cl)NC1CCCC1 (centres undefined)	66.7
Cc1c(OCC(=O)NCc2ccccc2Cl)c(=O)ccn1C	39.6
CN1CCC(c2n[nH]c(=O)n2CC2CCCCC2)CC1	40.6
CCCc1ccc(CN2C[C@H]3C(=O)N(CC4CC4)C[C@@]3(C(=O)O)C2)o1	6.28
CCNc1ncc(C(=O)NC2CCc3ccccc3C2)cn1 (centres undefined)	80.9
COc1c(CNCCc2c[nH]c3ccccc23)c(C)nn1C	30.1
COc1ncnc2c1CCN(Cc1cccc(C)n1)CC2	10.7
CSCC(C)NS(=O)(=O)c1ccc(C)c(N(C)C)c1 (centres undefined)	-37.7
CNC(=O)[C@H]1C[C@@H]2CN(S(=O)(=O)c3cccc(C)c3)C[C@@H]2N1C	50.7

SMILES	INHIBITION [%]
Cc1nc(N2CCCC2)ncc1-c1cc(O)nc(N2CCCC2)n1	-11.1
NCc1ccnc(Oc2ccccc2)c1	-18.5
COc1ccc(CN2C[C@@H]3CCCO[C@@H]3[C@H](NC(=O)CC3CC3)C2)cc1	-3.52
CC1c2ncc(Cn3cccn3)n2CCN1Cc1ccccn1 (centres undefined)	58.4
CN(CC(=O)Nc1cccnc1)CC1CCCN1c1cccnn1 (centres undefined)	53.4
CC1CCC(O)(CSc2nnnn2C)CC1 (centres undefined)	4.52
CC(=O)NCC1CCN(c2cc(C(C)C)nc3ccnn23)CC1	59.4
O=C(NCCNc1cnccn1)N1CCCC1	19.4
Cc1cc(C)c(CNC(=O)c2ccc3c(c2)CCC3)c(=O)[nH]1	50.3
Oc1cccc2ccc(CN3CCC4(CCNCC4)C3)nc12	15.9
CC(C)Nc1nc2c(c(N(C)C)n1)CCN(C(=O)c1cc[nH]n1)CC2	50.7
CCC(CC)c1cc(CNC(=O)N2CCC(CO)CC2)on1	40.4
Cc1ccc2cc(C(=O)N3CCCC3Cn3cccn3)[nH]c2c1 (centres undefined)	-167
CC(C)[C@@H]1CN(S(=O)(=O)Cc2ccccc2)C[C@H]1NS(=O)(=O)N(C)C	32.7
O=C(CNCCn1cccn1)NCC1(c2ccccc2)CC1	8.48
Cc1cnccc1N1CCCN(C(=O)CCCn2ccnc2C)CC1	-2.48
CCOC(=O)c1sc(NC(=O)c2cc(=O)c(OC)c[nH]2)nc1C	8.12
CN1CCOC(CNCC(=O)NCCCc2ccccc2)C1 (centres undefined)	-17.8
O=C(O)[C@@H]1CN(C(=O)CCN2CCCCC2)C[C@H]1c1ccccc1	-24
Cc1nn(CCO)c(C)c1CN1CCN(C2CCCCC2)C(=O)C1	16.9
Cc1cccc(NC2CCN(C(=O)Nc3ccc(F)cc3C)CC2)n1	-0.113
